Among all 340,000 compounds or so, about 2,100 (0.62%) were called active.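 How the source made its calls: active means first-screen hits whose inhibition reached a set limit at any dose in the follow-up dose series; inconclusive means inhibition above the set first-screen limit but never retested; inactive means the rest.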 The list is a sample of the results. Results with a measured potency or affinity are listed apart.
molecular target: Rac GTPase-activating protein 1 (Homo sapiens) (UniProt Q9H0H5); experiment: MgcRacGAP GTPase-activating activity inhibitors, confirmation, biochemical, ADP Hunter fluorescence, primary and confirmatory (AID 624330); conditions: MgcRacGAP-stimulated Rac1 GTP hydrolysis, at 30 µM, active compounds read high, GST-tagged Rac1 F28L mutant substrate;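 further: fluorescence reports GDP produced by GAP-driven GTP hydrolysis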
Sequence (Q9H0H5 whole entry, looked up): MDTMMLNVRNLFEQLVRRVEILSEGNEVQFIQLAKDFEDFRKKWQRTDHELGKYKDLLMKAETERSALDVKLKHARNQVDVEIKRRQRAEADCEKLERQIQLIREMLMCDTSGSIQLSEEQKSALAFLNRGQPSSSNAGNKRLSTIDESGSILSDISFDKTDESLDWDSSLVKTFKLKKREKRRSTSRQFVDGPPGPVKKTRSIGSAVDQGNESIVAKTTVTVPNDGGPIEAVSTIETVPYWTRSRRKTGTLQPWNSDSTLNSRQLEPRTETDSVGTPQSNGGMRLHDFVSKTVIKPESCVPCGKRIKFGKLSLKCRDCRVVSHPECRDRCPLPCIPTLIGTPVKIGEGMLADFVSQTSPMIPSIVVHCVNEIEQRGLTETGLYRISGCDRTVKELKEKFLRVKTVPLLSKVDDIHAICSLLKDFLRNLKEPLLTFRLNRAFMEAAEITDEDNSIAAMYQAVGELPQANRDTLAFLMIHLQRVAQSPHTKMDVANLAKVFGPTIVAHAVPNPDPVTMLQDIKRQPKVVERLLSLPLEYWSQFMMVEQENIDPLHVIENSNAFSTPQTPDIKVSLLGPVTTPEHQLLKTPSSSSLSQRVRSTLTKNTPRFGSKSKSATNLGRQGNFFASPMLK

inhibition, inactive:
Cc1ccc(N2CC(C(=O)Nc3ccc(N4CCOCC4)cc3)CC2=O)cc1C (centres undefined) 1.23%
Cc1ccc(N2CC(C(=O)Nc3ccc4c(c3)OCCO4)CC2=O)cc1C (centres undefined) 10.2%
CC1CCc2sc(C(=O)NC3CCN(Cc4ccccc4)CC3)cc2C1 (centres undefined) 3.25%
N#Cc1c(Nc2ccccc2)sc(C(=O)c2ccccc2)c1N -10.7%
Cc1nsc(Nc2ccccc2)c1C#N 4.71%
CSc1nsc(/C=C/Nc2ccc(Cl)cc2)c1C#N 6.16%
Cc1nsc(Nc2ccc([N+](=O)[O-])cc2)c1C#N 2.18%
Cn1ncc2c(Nc3cc(Cl)cc(Cl)c3)ncnc21 11.1%
CN(CC(=O)Nc1ccccc1Cl)C(=O)COC(=O)c1ccccc1[N+](=O)[O-] 11.2%
Cc1cccc(CCN2CCN=C2Nc2ccccc2)c1 10.2%
CCNS(=O)(=O)c1ccc(NC(=O)c2cccnc2)cc1 -7.35%
COc1ccc(/C=N/NC(=O)c2ccc(=O)n(C)c2)cc1OC 11.2%
COc1ccc(/C=N/NC(=O)c2cc(C3CC3)[nH]n2)cc1OC 7.5%
Cn1cc(C(=O)N/N=C/c2cccc(O)c2)ccc1=O 7.64%
COc1cc(/C=N/NC(=O)C2CCN(CC(O)COCc3ccccc3)CC2)cc(OC)c1OC (centres undefined) -0.29%
CCOc1cc(/C=N/NC(=O)C2CCCC2)ccc1OC(C)C 7.91%
CCOc1ccc(/C=N/NC(=O)C2CC2)cc1OC 4.39%
CCOc1cccc(/C=N/NC(=O)c2cc(C3CC3)[nH]n2)c1O 9.09%
C=CCOc1ccc(/C=N/NC(=O)C2CCCC2)cc1OCC 7.59%
COc1cc(/C=N/NC(=O)c2ccc(NC(=O)C3CCCCC3)cc2)ccc1O 8.05%
COc1cc(/C=N/NC(=O)c2ccc(NC(=O)C3CC3)cc2)ccc1OC(C)=O 7.67%
CCn1cc(/C=C(\NC(=O)c2ccccc2)C(=O)NCCCN2CCOCC2)c2ccccc21 13%
COc1ccc(/[N+]([O-])=C/c2ccco2)cc1 9.73%
CC(C)CNC(=O)NC(=O)COC(=O)c1cc(F)cc(F)c1 2.44%
C/C(=N/NC(=O)CSc1nc2ccccc2n1C)c1ccco1 7.14%
C/C(=N/NC(=O)CSc1nc2ccccc2n1C)c1ccncc1 8.72%
CC(=NNC(=O)CSc1nc2ccccc2o1)c1ccco1 3.04%
COc1cc(/C=N/NC(=O)CSc2nc3ccccc3n2C)cc(OC)c1OC -9.37%
CCn1c(SCC(=O)N/N=C/c2ccc(O)c(OC)c2)nc2ccccc21 12%
C/C(=N\NC(=O)CSc1nc2ccccc2o1)c1cccc(O)c1 10.7%
COc1ccccc1C(=O)NC(CCSC)C(=O)NCC(c1ccco1)N(C)C (centres undefined) 10.1%
O=C(O)c1ccc(N2CCS(=O)(=O)CC2)cc1 2.19%
CON(C)c1nc(NCC(C)C)nc(OCC#N)n1 -6.48%
CCn1c(=O)c2cc(C(=O)N3CCN(C)CC3)sc2c2ccccc21 7.75%
COc1ccc(NC(=O)CC2S/C(=N\c3nccs3)N(C)C2=O)cc1 (centres undefined) 13.7%
COc1cc2nncc(SC)c2cc1OC 8.55%
CCCn1c(SCC(=O)N(CC)c2c(N)n(Cc3ccccc3)c(=O)[nH]c2=O)nnc1-c1ccncc1 -0.81%
COc1ccc(OCCCC(=O)NCCc2ccc(OC)c(OC)c2)cc1 5.19%
CCC(=O)Nc1cc(C(F)(F)F)ccc1N1CCOCC1 -1.84%
O=C(CNCc1cccnc1)Nc1cc(C(F)(F)F)ccc1N1CCOCC1 28.2%
O=C(c1cc(Br)c[nH]1)N1CCSCC1 9.76%
COc1ccc(CN2CCN(C3CCOCC3)CC2CCO)c(C)c1C (centres undefined) 13%
COc1cc(C2=NOC(C(=O)N3CCOCC3)C2)cc(OC)c1OC (centres undefined) 7.04%
OCCN1CCN(C(=S)Nc2cccc(C(F)(F)F)c2)CC1 24%
OCCN1CCN(CCCN2c3ccccc3Sc3ccc(C(F)(F)F)cc32)CC1 3.74%
C[C@@H]1CN([C@@H](C)CO)C(=O)c2cc(Br)cnc2O[C@H]1CN(C)C(=O)CCN1CCCCC1 14.8%
S=C(N/N=C/c1ccc(Cl)cc1)N1CCOCC1 0.9%
O=S(=O)(c1ccc(Cl)c(NC(=S)N/N=C/c2c(F)cccc2F)c1)N1CCOCC1 9.48%
O=[N+]([O-])c1cc(Cl)cc(/C=N/NC(=S)Nc2cc(S(=O)(=O)N3CCOCC3)ccc2Cl)c1O 10%
Cc1ccc(/C=N/NC(=S)N2CCOCC2)cc1 4.05%
N#Cc1ccccc1NS(=O)(=O)c1cc2c3c(c1)CCC(=O)N3CCC2 -1.72%
COc1cc(NC(=O)CCN2CCN(CCO)CC2)cc(OC)c1 4.08%
OC(CNCC1COc2ccccc2O1)COc1ccccc1F (centres undefined) 8.38%
OC(CNCC1COc2ccccc2O1)COc1ccc(Cl)cc1 (centres undefined) 6.5%
Cc1ccc2nc(C)cc(C(=O)N3CCCC(CO)(Cc4ccccc4C)C3)c2c1 (centres undefined) 8.23%
CN(C)c1ccc(CN(C)C2CCCCC2)cc1 7.28%
CN(C)c1ccc(CCc2ccc(N)cc2)cc1 31.6%
COc1ccc(C(CCNCc2ccc(OC(C)C)cc2)c2ccccc2OC)cc1 (centres undefined) 7.13%
Cc1c(N2C(=O)/C(=C\c3ccccc3O)SC2=S)c(=O)n(-c2ccccc2)n1C 3.93%
COc1cc(/C=C2\SC(=Nc3ccc(O)cc3)NC2=O)cc(OC)c1O 27.1%
O=C1NC(=Nc2ccccc2)S/C1=C\c1ccccc1 3.51%
Cc1c(N2C(=O)/C(=C/c3ccccc3)SC2=S)c(=O)n(-c2ccccc2)n1C 6.19%
CCc1ccc(N=C2NC(=O)/C(=C/c3cc(OC)c(O)c(OC)c3)S2)cc1 14.6%
Cc1c(N=C2C(=O)Nc3ccccc32)c(=O)n(-c2ccccc2)n1C 1.01%
Cn1c(SCC(=O)NCc2cccs2)nnc1-c1ccncc1 5.96%
O=C(NCc1cc(C(F)(F)F)ccc1Cl)c1cccc2c1C(=O)c1ccc(N3CCCCC3)cc1S2(=O)=O 5.32%
COC(=O)C1CC2=C(CCCC2=O)NC1=O (centres undefined) 5.59%
COc1ccc(O)c(-c2cc(-c3cccc(Br)c3)n[nH]2)c1 10.7%
COc1ccc(NC(=O)C2CCN(C(=O)Cc3ccccc3)CC2)c(OC)c1 8.8%
C/C(=N\NS(C)(=O)=O)c1ccc(C)cc1 5.59%
Cc1cccc(C(=O)Nc2ccc(C(=O)N/N=C/c3ccco3)cc2)c1 1.6%
CN(Cc1ccc(Cl)cc1Cl)C(=O)C1CSC2(C)CCC(=O)N12 (centres undefined) 7.87%
O=S(=O)(/N=C(/Nc1nccs1)c1ccc(F)cc1)c1ccccc1 -7.34%
COc1cccc(OC)c1OCCN1CCCC1 -3.59%
COc1cccc(OC)c1OCCCCCCN1CCN(C)CC1 4.56%
COc1cccc(OC)c1OCCCCN1CCCCC1 19.4%
Cc1cccc(C)c1OCCCN1CCOCC1 9.47%
O=[N+]([O-])c1ccc(/C=N\N2CCN(Cc3ccccc3Cl)CC2)cc1 10%
CC(=O)N1c2ccc(S(=O)(=O)NCCC(=O)NC3CCC(C)CC3)cc2CC1C (centres undefined) 6.14%
O=C(CSCC(=O)OCC(=O)c1ccc(Br)cc1)Nc1ccc(Br)cc1 2.71%
C=CCn1c(C)cc(C(=O)COC(=O)CCc2cc(OC)c(OC)c(OC)c2)c1C 1.52%
COc1ccccc1NS(=O)(=O)c1ccc(C(=O)NCC(c2ccco2)N2CCCCC2)cc1 (centres undefined) -5.8%
Cc1cc(C)c(C)c(OCCCCN(C)Cc2ccccc2)c1 26.2%
Cc1ccc(C(C)C)c(OCCCN(C)Cc2ccccc2)c1 13%
Cc1cc(C)c(OCCN(C)Cc2ccccc2)c(Br)c1 9.5%
Cc1ccc(Cl)c(OCCCCN(C)Cc2ccccc2)c1 26.2%
COc1ccc(-c2c[n+]3c4n2CCCCC4=C(c2ccccc2)C3)cc1 8.53%
CCOC(=O)C1CCN(C(=O)CN2C(=O)c3cccnc3Oc3ccccc32)CC1 6.53%
COc1ccc(NC(=O)CCNS(=O)(=O)c2ccc3c(c2)CC(C)N3C(=O)C2CC2)cc1 (centres undefined) 8.6%
COc1ccc(-c2cc(C(=O)N(C)Cc3ccc(F)cc3)c3ccccc3n2)cc1OC 9.06%
CCSc1nnc([C@H](Cc2c[nH]c3ccccc23)NC(=O)OC(C)(C)C)o1 5.34%
Cc1ccc(NCCC(=O)c2cccs2)cc1Cl -0.47%
COc1ccc(NC(=O)CCC(=O)c2cccs2)cc1Cl 1.13%
O=C1CCNc2c(Cl)cc(Cl)cc21 -0.57%
Cc1ccc(OC(=O)C(F)(F)F)c2c1NCCC2 22.1%
COCc1[nH][nH]c(=O)c1C=Nc1ccc(Cl)cc1 8.52%
Cc1ccc(N(CC(=O)Nc2ccccc2-c2ccccc2)S(=O)(=O)c2ccccc2)cc1 1.42%
O=C1Nc2ccccc2/C1=N/N=C/c1cccc(O)c1 -0.92%
COc1ccc(O)c(/C=N/N=C2/C(=O)Nc3ccccc32)c1 10.2%
